Only some compounds are listed: those with a hit (about 1.8% of all), similar ones and a draw of the others.
GSIS activator: primary screen for activators of insulin secretion dependent on glucose, INS-1E cells, GLuc reporter luminescence | 370,000 tested, 0.61% active | INS-1E GLuc reporter insulin secretion, 2-3 h | activation, % at 16.6 µM | AID 743287;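 active = lowest replicate activation of at least 40%, so every replicate reaches that level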;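 also: 0% = median of neutral control wells and 100% = median of IBMX positive control wells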
ABCB6 inh 2: human ABCB6 transporter inhibition; Q9NP58; K562-ABCB6 porphyrin accumulation, flow cytometry, 1 h; stronger effect = lower value; fluorescence ratio to DMSO, % at 10 µM; 360,000 tested, 0.19% active; AID 602162;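 active = fluorescence ratio to DMSO below 75%, the collection mean minus 3 SD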;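 also: signal is porphyrin accumulated inside mitochondria; 100% equals median channel fluorescence of DMSO control wells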
Target sequence (Q9NP58 whole entry, looked up): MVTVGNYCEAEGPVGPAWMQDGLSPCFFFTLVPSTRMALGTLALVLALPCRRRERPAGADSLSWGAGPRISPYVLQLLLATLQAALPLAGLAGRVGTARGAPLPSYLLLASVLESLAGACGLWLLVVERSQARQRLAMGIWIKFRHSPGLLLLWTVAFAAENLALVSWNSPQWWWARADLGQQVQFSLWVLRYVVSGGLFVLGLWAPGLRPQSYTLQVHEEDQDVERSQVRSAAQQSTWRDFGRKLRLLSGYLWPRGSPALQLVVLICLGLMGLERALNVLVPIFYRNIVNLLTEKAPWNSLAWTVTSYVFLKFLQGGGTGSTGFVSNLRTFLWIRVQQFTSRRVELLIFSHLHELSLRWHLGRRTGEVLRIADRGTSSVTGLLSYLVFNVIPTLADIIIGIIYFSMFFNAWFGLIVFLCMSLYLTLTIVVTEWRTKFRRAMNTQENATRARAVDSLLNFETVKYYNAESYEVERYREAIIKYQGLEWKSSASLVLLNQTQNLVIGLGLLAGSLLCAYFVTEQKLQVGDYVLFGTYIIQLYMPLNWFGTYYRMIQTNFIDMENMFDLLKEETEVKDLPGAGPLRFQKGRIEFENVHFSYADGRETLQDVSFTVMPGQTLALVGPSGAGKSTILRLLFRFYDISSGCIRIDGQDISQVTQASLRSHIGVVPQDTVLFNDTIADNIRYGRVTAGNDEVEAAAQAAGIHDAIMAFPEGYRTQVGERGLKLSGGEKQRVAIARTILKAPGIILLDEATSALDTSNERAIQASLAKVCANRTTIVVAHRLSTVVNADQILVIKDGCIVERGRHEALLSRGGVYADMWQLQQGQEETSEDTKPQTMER
iPSC survival up: increases survival of single human iPS cells; hiPSC single-cell survival, ATPlite luminescence; 100% = ROCK inhibitor wells, 0% = DMSO; survival enhancement, % at 20 µM; 360,000 tested, 0.044% active; AID 602274; in the data active = survival enhancement above about 18%;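 also: cells exposed to compounds for 16 hours before the ATP read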
ARNT TACC3 PPI: ARNT/TACC3 interaction disruption | inhibition, % at 9.99 µM | AID 623870 | 390,000 tested, 0.66% active | AlphaScreen His-ARNT PAS-B/GST-TACC3 binding, luminescence; TACC3 fragment carries E629A point mutation | Q9Y6A5;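 active = mean inhibition of replicates at least 50% and at least half of replicates each reaching 50%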;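 also: 0% = complete ARNT plus TACC3 wells and 100% = ARNT alone without TACC3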
NRP1-CendR mod: alters CendR peptide binding to human NRP-1. FAM-RPARPAR peptide binding to NRP-1, fluorescence polarization. AID 602438. inhibition, % at 25 µM. 360,000 tested, 0.85% active. O14786;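 active = inhibition or corrected inhibition above about 18%, plus a signal ratio from 0.5 to 1.5, limit read from the data, passing the limit was not always enough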
* marks the source's active call; other numbers are inactive results; x = not tested or not shown; ! = repeats disagree.

SMILES	GSIS activator	ABCB6 inh 2	iPSC survival up	ARNT TACC3 PPI	NRP1-CendR mod
CCCNC(=O)N1[C@H]2CC[C@@H]1C(C(=O)OC)=C(c1ccc(F)cc1F)C2	-2	98	-3	-2	32*
COC(=O)[C@@H]1[C@@H](CO)[C@@H]2Cn3c(ccc(C4=CCCC4)c3=O)[C@H]1N2S(=O)(=O)c1cn(C)cn1	-5	x	x	-4	x
CSc1ncc(Br)c(N2CC2)n1	42*	109	2	-17	3
FC(F)(F)CN1C[C@@H]2N[C@H](C1)C2c1ccc(Br)cc1 (stereo partly specified)	-15	x	x	x	x
CC=Cc1ccc2n(c1=O)C[C@@H]1[C@@H](CO)[C@H](C(=O)N(C)C)N[C@H]21 (mixture of isomers)	11	x	x	1	x
CCC(=O)N1[C@@H]2c3ccc(-c4cccc(F)c4)c(=O)n3C[C@H]1[C@H](CO)[C@H]2C(=O)OC	2	x	x	3	x
CCCN1[C@@H]2Cn3c(ccc(-c4cccc(C(=O)N(C)C)c4)c3=O)[C@H]1[C@@H](C(=O)OC)[C@@H]2CO	8	x	x	-1	x
CCC(COC(=O)c1cc(OC)c(OC)c(OC)c1)(c1ccccc1)N(C)C (stereo unspecified)	-20	96	2	-13	23*!
CCN1[C@@H]2Cn3c(ccc(-c4ccc(OC)cc4)c3=O)[C@H]1[C@@H](C(=O)OC)[C@@H]2CO	12	x	x	3	x
COC(=O)C1C2CC[C@@H](CC1OC(=O)c1ccccc1)N2 (stereo partly specified)	x	103	-1	-2	-6
COC(=O)C1=C(c2cccc(C#N)c2)C[C@@H]2CC[C@H]1N2C(=O)N1CCC(O)CC1	21	96	5	-5	25*
CCC(=O)N1[C@@H]2Cn3c(ccc(-c4cccc(F)c4)c3=O)[C@H]1[C@@H](C(=O)OC)[C@@H]2CO	5	x	x	-3	x
CCOC(=O)c1nsnc1NCCCl	8	102	2	-5	22*
c1ccc(CNC2=NCCS2)cc1	x	99	4	4	21*
COC(=O)c1nc(-c2ccc3c(n2)C(=O)C(N)=C(OC)C3=O)c(N)c(-c2ccc(OC)c(OC)c2O)c1C	-16	105	-1	45*	0
Cc1ccc(CNC2=NCCS2)cc1	7	99	0	-6	12
CCCNC(=O)[C@H]1[C@H](CO)[C@H]2Cn3c(cccc3=O)[C@@H]1N2CCC	5	x	x	x	x
CC(=O)c1c(O)n(-c2cccc(Cl)c2)c(=O)[nH]c1=O (tested in a mixture with another compound)	-11	98	0	2	-45
CC(=O)OC1CC[C@]2(C#N)[C@H]3CC[C@]4(C)[C@H](C5C=CC(=O)O5)CCC4(O)C3CCC2(O)C1 (stereo partly specified)	12	102	1	3	22*
CCCN1[C@@H]2Cn3c(ccc(-c4ccccc4)c3=O)[C@H]1[C@@H](C(=O)OC)[C@@H]2CO	23	x	x	-6	x
COC(=O)C1=C(c2ccc(C(C)=O)cc2)C[C@@H]2CC[C@H]1N2C(=O)NCc1ccc2c(c1)OCO2	-2	96	-2	15	21*
COC(=O)C1=C(c2ccc(Cl)c(C(F)(F)F)c2)C[C@@H]2CC[C@H]1N2C(=O)NCCNC(C)=O	-17	97	4	-2	24*
Cn1c(O)c(C(c2ccncc2)c2c(O)n(C)c(=S)n(C)c2=O)c(=O)n(C)c1=S	x	106	0	47*	1
COC(=O)[C@H]1[C@H](CO)[C@H]2Cn3c(ccc(-c4ccccc4F)c3=O)[C@@H]1N2CC1CCCC1	-1	x	x	-1	x
CC(=NNC(=S)N1CC2CCC(CC2)C1)c1nccs1	5	95	-2	72*	20
SMILES	GSIS activator	ABCB6 inh 2	iPSC survival up	ARNT TACC3 PPI	NRP1-CendR mod
COC(=O)[C@@H]1[C@@H](CO)[C@@H]2Cn3c(ccc(-c4ccccc4OC)c3=O)[C@H]1N2Cc1ccccc1	13	x	x	2	x
N[C@@H](Cc1c[nH]c2ccccc12)c1nnc(SCc2ccc(Cl)cc2)o1	-19	71*	2	x	9
Cc1nn(Cc2ccc(Cl)cc2Cl)c(Cl)c1C(=O)O	13	92	2	37	-4
COc1ccc(C#Cc2ccc([C@H]3[C@@H](CO)N4CCCCN(C(=O)Cc5cccnc5)C[C@@H]34)cc2)cc1	11	x	x	15	x
CC(C)n1c(O)c(C2c3cc(Cl)ccc3Oc3[nH]c(=O)n(C(C)C)c(=O)c32)c(=O)[nH]c1=O (stereo unspecified)	x	97	26*	2	-20
C=CCN1[C@@H]2CN(S(C)(=O)=O)C[C@H]1C2c1ccccc1 (stereo partly specified)	1	x	x	x	x
O=S(=O)(c1cc(Cl)cc(Cl)c1)N1Cc2cc(-c3ccccc3)ccc2-n2nncc2C1	10	96	0	x	23*
COc1ccc(C#Cc2ccc([C@@H]3[C@H]4CN(C(=O)Cc5cccnc5)CCCCN4[C@H]3CO)cc2)cc1	-38	x	x	-3	x
CN1C2CCC1C(C(=O)O)C(OC(=O)c1ccccc1)C2 (stereo unspecified)	40*	99	-1	2	-2
C=CCN1[C@@H]2CN(C(=O)NC(C)C)C[C@H]1C2c1ccc(Br)cc1 (stereo partly specified)	0	x	x	x	x
O=C(c1cccc2ccccc12)C1CCCN(Cc2ccon2)C1 (stereo unspecified)	40*	94	0	0	12
COC(=O)C1=C(c2cccc(C#N)c2)C[C@@H]2CC[C@H]1N2C(=O)NCCO	8	88	0	1	29*
CCOC(=O)[C@]12Cc3cc(C)ccc3[C@H]1N(C1CCCCC1)C(=O)c1cc(OC)ccc12	2	93	-2	x	1
Cc1c(N=Nc2c(O)[nH]c(=S)[nH]c2=O)c(=O)n(-c2ccccc2)n1C	-5	99	4	61*	-19
COc1cc2c(cc1O)C[C@H]1NCCc3cc4c(c-2c31)OCO4	18	94	-1	52*	-8
C[C@]12CCC3C(CC[C@H]4C[C@@H](O)CC[C@]34C)C1C[C@@H](O)[C@]2(C)O (stereo partly specified)	5	97	8	-7	28*
COc1c2c(cc3c1OCO3)CCN(C)C2	-10	98	0	1	-10
Cc1cccnc1-n1c(-c2ccco2)nc2ccccc2c1=O	x	102	2	0	1
CC(C)[N+](C)(CCC(C(N)=O)(c1ccccc1)c1ccccc1)C(C)C	48*	95	0	-5	-8
COC(=O)[C@H]1[C@H](CO)[C@H]2Cn3c(ccc(/C=C/c4ccccc4)c3=O)[C@@H]1N2Cc1ccccc1F	-11	x	x	-31	x
O=C(Cc1ccccn1)N1CCCCN2[C@H](CO)[C@H](c3ccc(C#Cc4ccccc4)cc3)[C@@H]2C1	5	x	x	0	x
CCOC(=O)C1C(OC(=O)c2ccccc2)CC2CCC1N2C (stereo unspecified)	41*	99	-1	-3	-2

Source: PubChem (several laboratories)
